Consider 14 molecules from PubChem BioAssay (Tox21).

Values joined by “and” are separate entries in the source; they are usually repeats but may differ in a detail not shown here. Equal values may be shown once. Inconclusive results are not listed. Some structures have more than one record in an assay (separate samples or runs), and their calls can disagree. Active and inactive are the calls of the source. Calls come from the whole dose curve; as a rule, active = well fitted curve in the direction sought with a large enough effect in the repeat runs; inconclusive = weak or mixed curves; inactive = no such curve, though single readings can be large; an effect the other way counts as inactive or inconclusive.

The nature of assay [1]: qHTS RealTime-Glo MT Cell Viability Assay in HepG2 cells - 40 hour (AID 1224870). Note: nearly all actives have a fitted effect of over 50% in size. The method in brief: (§1)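 Real-time viability: cells seeded at 600 per well together with NanoLuc and cell-permeant prosubstrate, compounds added after 5 h incubation. Luminescence tracked at 0, 8, 16, 24, 32 and 40 h of exposure.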
For orientation: Quantitative high-throughput screening tests each substance at several concentrations.

The nature of assay [2]: A CellTox Green Cytotoxicity Assay to monitor cytotoxicity in HEK293 cells - 40 hour (AID 1224871). Note: nearly all actives have a fitted effect of over 45% in size. Note: potency is the fitted concentration of half-maximal effect. The method in brief:
(§2)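 Real-time, in one plate: 600 HEK293 cells/well with dead-cell DNA dye, pinned compound after 5 h, 37 C incubation over 40 h; viable cells give no appreciable fluorescence.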

A short description of assay [3]: qHTS RealTime-Glo MT Cell Viability Assay in HEK293 cells - 16 hour (AID 1224872). Note: nearly all actives have a fitted effect of over 50% in size. Note: potency is the fitted concentration of half-maximal effect. In outline:
(§3)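 Luminescence generated by NanoLuc from substrate produced by living HEK293 cells served as the viability signal. Each value reflects the reading at its stated time point during continuous 40 h compound exposure at 37 C.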

Assay [4] is described as follows: qHTS RealTime-Glo MT Cell Viability Assay in HepG2 cells - 8 hour (AID 1224873). Note: nearly all actives have a fitted effect of over 55% in size. In outline:
as §1

The nature of assay [5]: A CellTox Green Cytotoxicity Assay to monitor cytotoxicity in HEK293 cells - 24 hour (AID 1224875). Note: series mostly up to about 77 µM; nearly all actives have a fitted effect of over 45% in size. The method in brief: as §2
Assay [6] is described as follows: A CellTox Green Cytotoxicity Assay to monitor cytotoxicity in HepG2 cells - 16 hour (AID 1224876). Note: nearly all actives have a fitted effect of over 45% in size. In outline: (§4)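 Cytotoxicity was tracked as dead-cell DNA fluorescence in HepG2 cells treated with test compounds at 37 C; each time-point value comes from one kinetic series spanning 0, 8, 16, 24, 32 and 40 h.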
Assay [7] in a line: qHTS RealTime-Glo MT Cell Viability Assay in HepG2 cells - 32 hour (AID 1224877). Note: nearly all actives have a fitted effect of over 55% in size. The method in brief: (§5)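 Tox21 10K library screened in qHTS format on HepG2 cells carrying RealTime-Glo reagents. Compounds were added after a 5 h preincubation, and the luminescent signal from continuous culture was measured repeatedly during 40 h treatment.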
Assay [8] can be described thus: A CellTox Green Cytotoxicity Assay to monitor cytotoxicity in HepG2 cells - 24 hour (AID 1224878). Note: nearly all actives have a fitted effect of over 45% in size. Note: potency is the fitted concentration of half-maximal effect. The method in brief: as §4
The nature of assay [9]: A CellTox Green Cytotoxicity Assay to monitor cytotoxicity in HepG2 cells - 40 hour (AID 1224879). Note: nearly all actives have a fitted effect of over 40% in size. Note: potency is the fitted concentration of half-maximal effect. In outline:
as §4

Assay [10] is described as follows: A CellTox Green Cytotoxicity Assay to monitor cytotoxicity in HEK293 cells - 32 hour (AID 1224881). Note: nearly all actives have a fitted effect of over 40% in size. Note: potency is the fitted concentration of half-maximal effect. The method in brief:
as §2

The nature of assay [11]: A CellTox Green Cytotoxicity Assay to monitor cytotoxicity in HepG2 cells - 0 hour (AID 1224882). Note: nearly all actives have a fitted effect of over 35% in size. Note: potency is the fitted concentration of half-maximal effect. In outline:
as §4

Assay [12] is described as follows: A CellTox Green Cytotoxicity Assay to monitor cytotoxicity in HepG2 cells - 32 hour (AID 1224883). Note: nearly all actives have a fitted effect of over 50% in size. Note: potency is the fitted concentration of half-maximal effect. The method in brief:
as §4

Assay [13] is described as follows: A CellTox Green Cytotoxicity Assay to monitor cytotoxicity in HEK293 cells - 8 hour (AID 1224884). Note: nearly all actives have a fitted effect of over 35% in size. Note: potency is the fitted concentration of half-maximal effect. The method in brief:
as §2

Assay [14] is described as follows: qHTS RealTime-Glo MT Cell Viability Assay in HepG2 cells - 16 hour (AID 1224885). Note: nearly all actives have a fitted effect of over 50% in size. In outline:
as §5

A short description of assay [15]: qHTS RealTime-Glo MT Cell Viability Assay in HEK293 cells - 24 hour (AID 1224886). Note: nearly all actives have a fitted effect of over 50% in size. Note: potency is the fitted concentration of half-maximal effect. The method in brief: as §3
The nature of assay [16]: qHTS RealTime-Glo MT Cell Viability Assay in HEK293 cells - 8 hour (AID 1224887). Note: nearly all actives have a fitted effect of over 50% in size. Note: potency is the fitted concentration of half-maximal effect. The method in brief:
(§6)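 Kinetic, non-lysing viability readout. Seed HEK293 (600/well) with reagent, incubate 5 h at 37 C/5% CO2, pin 23 nL compound in DMSO, incubate at 37 C, read luminescence at 0, 8, 16, 24, 32, 40 h.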

Assay [17] is described as follows: A CellTox Green Cytotoxicity Assay to monitor cytotoxicity in HEK293 cells - 16 hour (AID 1224888). Note: nearly all actives have a fitted effect of over 35% in size. The method in brief: as §2
Assay [18] can be described thus: qHTS RealTime-Glo MT Cell Viability Assay in HepG2 cells - 0 hour (AID 1224889). Note: nearly all actives have a fitted effect of over 50% in size. The method in brief:
as §5

A short description of assay [19]: qHTS RealTime-Glo MT Cell Viability Assay in HEK293 cells - 40 hour (AID 1224874). Note: nearly all actives have a fitted effect of over 50% in size. Note: potency is the fitted concentration of half-maximal effect. The following applies: RealTime-Glo luminescence; max response: stronger effect = lower value. The method in brief: as §6
Assay [20] in a line: qHTS RealTime-Glo MT Cell Viability Assay in HEK293 cells - 0 hour (AID 1224880). The method in brief: as §6
% is set by controls: 0 for no effect and ±100 for the full control effect.

For `OCC1CCCO1` (stereo unspecified), the Potency entry in assay [1], in assay [2], in assay [3], in assay [4], in assay [5] and in assay [6] was “inactive” each time. For the same molecule, the Potency result in assay [7], in assay [8], in assay [9], in assay [10], in [11] and in assay [12] was “inactive” each time. The Potency entry in assay [13], in assay [14], in [15], in [16], in assay [17] and in assay [18] was “inactive” throughout.
For `COC(=O)Nc1nc2ccc(Sc3ccccc3)cc2[nH]1`, the Potency in [2] is 21.3 µM (active); in assay [3], 1.38 µM (active) and 1.9 µM (active); in assay [19] it was 616 nM (active) and 848 nM (active); in assay [8] it was “inactive and 10.7 µM (active)”; in assay [9], 1.55 µM (active) and 848 nM (active); in [12], 2.19 µM (active) and 952 nM (active). Moreover, the Potency in assay [15] is 871 nM (active) and 952 nM (active); in [16] it was 1.74 µM (active) and 2.13 µM (active). For the same molecule, the Potency result in assay [4], in [5], in [6], in assay [7], in [20] and in assay [10] was “inactive” throughout. Further, the Potency result in assay [11], in assay [13], in [14] and in assay [17] was “inactive” throughout.
Regarding `O=C1CCCCC1`, the Potency result in [1], in assay [2], in assay [3], in assay [4], in assay [5] and in assay [9] was “inactive” in each case. Besides, the Potency result in assay [20], in assay [10], in [11], in [12], in assay [13] and in [14] was “inactive” in each case. The Potency entry in [15], in assay [16], in [17] and in assay [18] was “inactive” throughout. Also, the max response in [19] is 4.63% (inactive) and 22.1% (inactive).
For the molecule `CCc1ccccc1O`, the Potency result in assay [1], in assay [3], in [4], in assay [5], in assay [7] and in assay [9] was “inactive” in each case. Also, the Potency result in assay [20], in [10], in assay [11], in assay [12], in assay [13] and in assay [14] was “inactive” each time. For the same molecule, the Potency entry in [15], in assay [17] and in assay [18] was “inactive” throughout. Moreover, the Potency in [2] was 54.7 µM (active) and inactive.
Consider `C=C1CC[C@H](O)CC1=C/C=C1\CCC[C@]2(C)[C@@H]([C@H](C)/C=C/[C@H](C)C(C)C)CC[C@@H]12`, for which the Potency entry in assay [1], in [2], in assay [4], in [5], in assay [6] and in assay [7] was “inactive” in each case. Besides, the Potency result in [8], in assay [9], in assay [10], in assay [11], in [12] and in assay [13] was “inactive” throughout. Also, the Potency entry in assay [14], in assay [17] and in assay [18] was “inactive” each time. In addition, the Potency in [3] and in assay [15] was 43.6 µM (active) each time.
Turning to `O=[N+]([O-])c1cccc(Cl)c1`, the Potency entry in [1], in [2], in assay [3], in [4], in assay [5] and in assay [6] was “inactive” in each case. Besides, the Potency result in assay [8], in assay [9], in [10], in assay [11], in assay [12] and in [13] was “inactive” throughout. Moreover, the Potency result in [14], in assay [15], in assay [16] and in assay [17] was “inactive” each time.
`C=C(C)C(=O)OCC(CC)(COC(=O)C(=C)C)COC(=O)C(=C)C`: the Potency entry in assay [1], in [3], in assay [4], in assay [7], in assay [20] and in assay [14] was “inactive” throughout. For the same molecule, the Potency entry in assay [15] and in [16] was “inactive” in each case. In addition, the Potency result in [2] is “inactive and 42.9 µM (active)”; in assay [8], “inactive and 38.2 µM (active)”; in [9], “inactive and 42.9 µM (active)”; in assay [10] it was “inactive and 42.9 µM (active)”; in assay [11] it was “inactive and 42.9 µM (active)”; in assay [12], “inactive and 42.9 µM (active)”. Besides, in [13], the Potency entry is “inactive and 24.1 µM (active)”. For the same molecule, in assay [19], the max response was 2.46% (inactive) and 6.81% (inactive).
With `CC(C)NCC(O)COc1cccc2ccccc12` (stereo unspecified), the Potency result in assay [1], in assay [2], in [3], in [4], in [5] and in assay [8] was “inactive” in each case. Besides, the Potency result in assay [10], in [11], in [13], in assay [14], in assay [15] and in assay [16] was “inactive” in each case. The Potency entry in assay [17] and in assay [18] was “inactive” each time.
As for `CCCCC/C=C\C/C=C\CCCCCCCC(=O)OC`, the Potency result in assay [1], in assay [3], in assay [4], in assay [5], in assay [6] and in [7] was “inactive” throughout. The Potency result in assay [9], in [10], in assay [11], in assay [12], in assay [13] and in assay [14] was “inactive” each time. The Potency result in assay [15], in assay [16] and in assay [17] was “inactive” each time. The Potency result in assay [2] is “inactive and 54.9 µM (active)”.
As to `CCCCOCCOCCOC(=O)CCCCC(=O)OCCOCCOCCCC`, the Potency entry in assay [1], in [2], in assay [3], in [4], in assay [5] and in assay [6] was “inactive” in each case. The Potency entry in assay [7], in [9], in [20], in assay [10], in [11] and in [12] was “inactive” throughout. Also, the Potency result in assay [13], in assay [14], in assay [15], in assay [16], in assay [17] and in [18] was “inactive” throughout.
Regarding `O=Nc1ccc(O)cc1`, the Potency entry in [1], in assay [2], in assay [3], in assay [4], in [5] and in [6] was “inactive” each time. Besides, the Potency entry in assay [8], in [9], in assay [10], in [11], in [12] and in assay [13] was “inactive” in each case. The Potency entry in [14], in assay [15] and in [17] was “inactive” each time.
As for `COCC(C)O` (stereo unspecified), the Potency result in [1], in assay [2], in assay [3], in assay [4], in [5] and in assay [6] was “inactive” each time. Also, the Potency entry in assay [8], in assay [9], in assay [20], in [10], in assay [11] and in assay [12] was “inactive” in each case. Also, the Potency entry in assay [13], in assay [14], in [15], in assay [16], in assay [17] and in assay [18] was “inactive” throughout.
Take `CC(=O)CCc1ccccc1`: the Potency entry in [1], in [2], in [3], in [4], in assay [5] and in assay [9] was “inactive” each time. The Potency entry in assay [10], in [11], in [12], in assay [13], in assay [14] and in [15] was “inactive” in each case. Moreover, the Potency result in assay [16], in assay [17] and in [18] was “inactive” in each case. Moreover, the max response in assay [19] is 1.52% (inactive) and -3.07% (inactive).
Regarding `C=C(C)C(=O)OCCCCCC`, the Potency entry in assay [2], in [3], in assay [4], in [5], in assay [6] and in assay [8] was “inactive” throughout. The Potency result in [9], in [10], in assay [11], in [12], in assay [13] and in assay [14] was “inactive” each time. Further, the Potency result in [15], in [16] and in [17] was “inactive” each time. Moreover, the max response in assay [19] was 7.72% (inactive) and -0.816% (inactive).
